This note sets out measurements from paper PMC12864922, “TDP-43 directly inhibits mRNA accumulation in neurites through modulation of mRNA stability”.

In all, about 9,900 sequences were measured (“r (bound/input frequency ratio)”: median about 0.7, highest 2% from about 6.5 on). The sample holds the highest values, similar sequences and a random draw of the others, so the mix is not that of the screen.

Sequences and labels used below:
B1: ENSMUSG00000061578.1547|Ksr2|98:102 (ssRNA)
RNA: GGGAGUUCUACAGUCCGACGAUCGCUUCGAUAUCCGCAUGCUAUUUAUAAAGUUUUCUACACUUCUCAAAAAAAAAAAUAUUUCUAACCUUGGCUGUUGGACAGUCUGUGAGCCUGUGAGCCGGCAAGCCUGUUGUUUCUACACAUUAGUGCAAUGUUAGUGAGAAUCCAGUGUCUGAGUUAUUAAUGCCAAUAAAGAAUUUGAGAAUUACUGCAUCCGCUGCUGUCACUCCAGGUCAGAACUCUGCUGUUGUCUGUUGGAUGGAAGGAAGCUCCAGAGUGAGGAACAAUGGUUGCUAACUGCCUCUUGCGGUCGCACUAGUGUGGAAUUCUCGGGUGUCAAGG
B2: ENSMUSG00000022095.37|Fam160b2|125:129 (ssRNA)
RNA: GGGAGUUCUACAGUCCGACGAUCGCUUCGAUAUCCGCAUGCUAACCUCACCUGUUGACCCCACGAGCUGAGGUUUCAAGGAGGUGCUGGCUCCUAAGGCAGUGGUAUUCUUGGAGCCUUUUAGAGGAGCUAGAGGAUGGCCAGUGAGCGCCUAGAUGCUGCCCUGCAACACAUGCGUGACUAUCUCUGCUAUAUUGUGACCAGGGCCACAACAUGAGACAACUCCAGGGGCCAGGGAGAUGAACUGCUGUCUUUGAGGCUGGCUAAAAAAACAAUCCAGUCCAGAGAGAUGGGGAGGGGGGGACUCUUGCGGUCGCACUAGUGUGGAAUUCUCGGGUGUCAAGG
B3: ENSMUSG00000032194.151|Kank2|256:260 (ssRNA)
RNA: GGGAGUUCUACAGUCCGACGAUCGCUUCGAUAUCCGCAUGCUAACUUCUAGAAAUACUUUCAGACCUACAGACAAAAAAGAAAAAAGGCCAUUCCGGAGUGACUCCCAGCAUCACAGCCCAGAACCUCCUCCUCAAAGGAGAGUAAACAGAGACUGUGAUACUGACCAAGUACAGGCGCUCGCUAUGAAGCCCAUAUGUUCCUGAUUAAGAGCUGGCUGGCCUCAGAGCACUCCCAGAACUAGCUUAAAGUGACAGGCUUUGCUGAAAUCCAAAGGGACAAAAGAGUAGUUUUAUGUUACACACUCUUGCGGUCGCACUAGUGUGGAAUUCUCGGGUGUCAAGG
B4: ENSMUSG00000029028.13|Lrrc47|42:46;48:52;64:69;71:75;77:81;93:98;100:104;106:110;127:131;143:148;150:154;166:170;173:177;179:183;195:200;202:206;223:227;229:233 … (ssRNA)
RNA: GGGAGUUCUACAGUCCGACGAUCGCUUCGAUAUCCGCAUGCUACCCUCCCCACGUGACUGUGGUCCGCUGACAGGCUCCUGUAGCACACGCACACCUGUAGGUGUCACACACGCACACGCACACCUGUAGGUGUCACACACGCACACGCACACCUAUAGGUAUCUGUGGCACACCUGUAGGUGUCACACACGCACACCUGUAGGUGUCACACAAGCACACGCACACCUGUAGGUGUCACACACGCACACCUAGGUGUCUGUAUAGCACACGCACACCUGUAGAUGUCACACAAGCAUACGGUGCUCUUGCGGUCGCACUAGUGUGGAAUUCUCGGGUGUCAAGG
B5: ENSMUSG00000029028.12|Lrrc47|48:52;54:58;70:75;77:81;83:87;99:104;106:110;112:116;133:137;149:154;156:160;172:176;179:183;185:189;201:206;208:212;229:233;235:23 … (ssRNA)
RNA: GGGAGUUCUACAGUCCGACGAUCGCUUCGAUAUCCGCAUGCUACACCCUCCCUCCCCACGUGACUGUGGUCCGCUGACAGGCUCCUGUAGCACACGCACACCUGUAGGUGUCACACACGCACACGCACACCUGUAGGUGUCACACACGCACACGCACACCUAUAGGUAUCUGUGGCACACCUGUAGGUGUCACACACGCACACCUGUAGGUGUCACACAAGCACACGCACACCUGUAGGUGUCACACACGCACACCUAGGUGUCUGUAUAGCACACGCACACCUGUAGAUGUCACACAAGGUACUCUUGCGGUCGCACUAGUGUGGAAUUCUCGGGUGUCAAGG
B6: ENSMUSG00000029028.12|Lrrc47 (ssRNA)
RNA: GGGAGUUCUACAGUCCGACGAUCGCUUCGAUAUCCGCAUGCUACACCCUCCCUCCCCACGUGACUGUGGUCCGCUGACAGGCUCCUGUAGGUGUGGGUGUGCUGUAGGUGUCUGUGUGGGUGUGGGUGUGCUGUAGGUGUCUGUGUGGGUGUGGGUGUGCUAUAGGUAUCUGUGGGUGUGCUGUAGGUGUCUGUGUGGGUGUGCUGUAGGUGUCUGUGUAGGUGUGGGUGUGCUGUAGGUGUCUGUGUGGGUGUGCUAGGUGUCUGUAUAGGUGUGGGUGUGCUGUAGAUGUCUGUGUAGGUACUCUUGCGGUCGCACUAGUGUGGAAUUCUCGGGUGUCAAGG
B7: ENSMUSG00000029028.11|Lrrc47|54:58;60:64;76:81;83:87;89:93;105:110;112:116;118:122;139:143;155:160;162:166;178:182;185:189;191:195;207:212;214:218;235:239;241:2 … (ssRNA)
RNA: GGGAGUUCUACAGUCCGACGAUCGCUUCGAUAUCCGCAUGCUACCUGAUCACCCUCCCUCCCCACGUGACUGUGGUCCGCUGACAGGCUCCUGUAGCACACGCACACCUGUAGGUGUCACACACGCACACGCACACCUGUAGGUGUCACACACGCACACGCACACCUAUAGGUAUCUGUGGCACACCUGUAGGUGUCACACACGCACACCUGUAGGUGUCACACAAGCACACGCACACCUGUAGGUGUCACACACGCACACCUAGGUGUCUGUAUAGCACACGCACACCUGUAGAUGUCUGUGCUCUUGCGGUCGCACUAGUGUGGAAUUCUCGGGUGUCAAGG
B8: ENSMUSG00000029028.13|Lrrc47 (ssRNA)
RNA: GGGAGUUCUACAGUCCGACGAUCGCUUCGAUAUCCGCAUGCUACCCUCCCCACGUGACUGUGGUCCGCUGACAGGCUCCUGUAGGUGUGGGUGUGCUGUAGGUGUCUGUGUGGGUGUGGGUGUGCUGUAGGUGUCUGUGUGGGUGUGGGUGUGCUAUAGGUAUCUGUGGGUGUGCUGUAGGUGUCUGUGUGGGUGUGCUGUAGGUGUCUGUGUAGGUGUGGGUGUGCUGUAGGUGUCUGUGUGGGUGUGCUAGGUGUCUGUAUAGGUGUGGGUGUGCUGUAGAUGUCUGUGUAGGUAUGGGUGCUCUUGCGGUCGCACUAGUGUGGAAUUCUCGGGUGUCAAGG
B9: ENSMUSG00000029028.11|Lrrc47 (ssRNA)
RNA: GGGAGUUCUACAGUCCGACGAUCGCUUCGAUAUCCGCAUGCUACCUGAUCACCCUCCCUCCCCACGUGACUGUGGUCCGCUGACAGGCUCCUGUAGGUGUGGGUGUGCUGUAGGUGUCUGUGUGGGUGUGGGUGUGCUGUAGGUGUCUGUGUGGGUGUGGGUGUGCUAUAGGUAUCUGUGGGUGUGCUGUAGGUGUCUGUGUGGGUGUGCUGUAGGUGUCUGUGUAGGUGUGGGUGUGCUGUAGGUGUCUGUGUGGGUGUGCUAGGUGUCUGUAUAGGUGUGGGUGUGCUGUAGAUGUCUGUGCUCUUGCGGUCGCACUAGUGUGGAAUUCUCGGGUGUCAAGG

Chain of TDP-43 (Q13148 whole entry): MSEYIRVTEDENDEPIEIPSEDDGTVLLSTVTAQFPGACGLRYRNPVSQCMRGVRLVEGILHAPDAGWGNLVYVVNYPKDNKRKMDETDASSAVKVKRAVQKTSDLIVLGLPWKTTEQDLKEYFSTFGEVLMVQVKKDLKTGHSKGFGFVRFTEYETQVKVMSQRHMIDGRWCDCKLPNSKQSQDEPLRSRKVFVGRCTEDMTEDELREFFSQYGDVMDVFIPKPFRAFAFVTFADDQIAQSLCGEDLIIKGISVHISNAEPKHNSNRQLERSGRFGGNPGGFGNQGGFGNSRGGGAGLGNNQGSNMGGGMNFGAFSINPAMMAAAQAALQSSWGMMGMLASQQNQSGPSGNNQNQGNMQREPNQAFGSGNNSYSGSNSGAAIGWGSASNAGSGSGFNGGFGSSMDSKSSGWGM

In the assay the target is TDP-43 (Homo sapiens, UniProt Q13148 1-414). Briefly: RNA Bind-n-Seq with designed 260-mer pool; 25 mM Tris-HCl, 150 mM KCl, 3 mM MgCl2, BSA (printed 500 mg/mL), 20 units/mL SUPERase IN; pH not stated; 500 nM RNA pool, 1 h, 4 C; TDP-43 5, 50, 500 nM; high values mean tight binding. The note with it: protein: recombinant; tags: SBP (GST cleaved off with PreScission; pGEX-GST-SBP). The method in brief:
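Streptavidin beads captured recombinant SBP-tagged TDP-43 at 5, 50 or 500 nM, and the beads were incubated for 1 h at 4 °C with 500 nM of an in vitro-transcribed pool of 260-nt 3′ UTR oligos in 25 mM Tris-HCl, 150 mM KCl, 3 mM MgCl2, BSA and SUPERase IN. After washing, bound RNA was eluted with biotin, reverse transcribed, PCR-amplified and sequenced. Binding is reported as R, the mapped-read-normalized abundance of each oligo in the bound sample divided by its abundance in the input. Two independent protein batches served as duplicates.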
As for B1, the binding signal was 0.38 R (bound/input frequency ratio).
Regarding B2, the binding signal is 1.26 R (bound/input frequency ratio).
Then B3, with 0.163 R (bound/input frequency ratio).
As for B4, the binding signal was 1.01 R (bound/input frequency ratio).
In the case of B5, the binding signal was 1.21 R (bound/input frequency ratio).
As for B6, the binding signal was 5.27 R (bound/input frequency ratio).
Then B7, with 1.45 R (bound/input frequency ratio); and B8, with 7.14 R (bound/input frequency ratio); and B9, with 7.32 R (bound/input frequency ratio).
